# Cav3 T inh: inhibitors of human Cav3.2 T-type calcium channel. O95180. actives 4% (n = 100,000). B-score at 10 µM. Cav3.2-expressing cells, Fluo-4 calcium fluorescence FDSS; active compounds read low;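 active = single-dose well whose peak fluorescence ratio is a statistical outlier from its plate by either plate-standardised score or position-corrected B-score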
# PTK2B oligo ant: blocks oligomerization of human Pyk2 in cells; actives 0.83% (n = 99,000); Q293 cells, Pyk2 FERM NanoBiT luminescence; active compounds read low; Q14289; z-score (the deposit names both 25 µM and 10 µM);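 active = Z-score of -3 or lower, scaled per plate to the spread of control and sample wells; inactive = z-score above -3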;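 also: negative z-score means lost luminescence so less FERM oligomerization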
# CYP2C9 act: CYP2C9 (human) activation. recombinant CYP2C9, luciferin-H conversion, luminescence; active compounds read high; factor 1 = untreated enzyme, 0 = blocked. P11712. AID 1024. actives 1.4% (n = 96,000). activation factor at 5 µM;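 active = activation factor of 2 or more for CYP2C9 at a 5 µM dose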;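 also: 0 = sulfaphenazole-blocked wells and 1 = vehicle-only wells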
# CYP2C19 activ: increases human CYP2C19 enzyme activity; P33261; recombinant CYP2C19, luciferin-H EGE luminescence; active compounds read high; 0 = fully inhibited enzyme, 1 = untreated enzyme; activation factor at 5 µM; 96,000 tested, under 10 active; AID 1025;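 active = activation factor of at least 2 at 5 µM in the primary screen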;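 also: 0 = wells with 2.5 mM tranylcypromine and 1 = vehicle-only wells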
# CYP2C19 inhib: blocks human cytochrome P450 2C19. AID 778. P33261. actives 21% (n = 96,000). CYP2C19 Supersomes, luciferin-H EGE luminescence, 30 min. inhibition, % at 5 µM;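 active = CYP2C19 inhibition above a set limit at 5 µM in the primary screen, cut at about 50% in these data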;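 also: plate controls were negative control wells for no effect and 2.5 mM tranylcypromine positive control for full effect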
# CYP2C9 inhib: inhibitors of human CYP2C9; AID 777; inhibition, % at 5 µM; actives 20% (n = 96,000); CYP2C9 Supersomes, luciferin-H conversion, luminescence; P11712;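 active = blocking of liver enzyme CYP2C9 beyond about 50% at 5 µM, limit read from the data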
# Numbers without * were called inactive; . = not tested or not shown. A selection: hits, their analogues and other compounds. The true share with any hit is near 27%.
SMILES,Cav3 T inh,PTK2B oligo ant,CYP2C9 act,CYP2C19 activ,CYP2C19 inhib,CYP2C9 inhib
O=c1c2cnn(-c3ccccc3)c2ncn1Cc1ccccn1,0.26,0.16,0.8,0.6,42,16
CCn1c(N)c(C(=O)NC)sc1=S,0.15,-0.75,0.5,0.5,52*,50*
Cc1cc(-c2c(C)[nH]n(-c3ccc(Cl)cc3)c2=O)n(-c2ccccc2)n1,-0.0033,-0.34,0.1,0.9,8,91*
COc1cccc(C2(O)CCN(C(=O)C3CC3)CC2)c1,-0.08,0.55,1,0.8,19,-4
CCOc1ccc2nc(NS(=O)(=O)c3ccc4c(c3)n(C)c(=O)n4C)sc2c1,0.28,0.91,0,0.6,44,98*
O=C(NCCc1c[nH]c2ccccc12)C(=O)NCC1OCCN1S(=O)(=O)c1ccc(F)cc1 (stereo not drawn),-5.9*,.,.,.,.,.
O=c1nc2n(c3ccc(Br)cc13)CCS2,0.54,-0.16,.,.,.,.
CC(C)CN(C(=O)COC(=O)c1cc2c(s1)CCC2)C1CCS(=O)(=O)C1 (stereo not drawn),-0.061,0.26,0.9,1,-4,10
CCOC(=O)N1CCN(C(=O)c2ccc(Cl)c(S(=O)(=O)Nc3ccccc3)c2)CC1,2.4,0.28,0.2,0.7,35,80*
O=C(NCCc1c[nH]c2ccccc12)C(=O)NCC1OCCN1S(=O)(=O)c1ccc(Cl)cc1 (stereo not drawn),-7.1*,.,.,.,.,.
CCOC(=O)CC1ON(C)C(=O)N1c1ccc(Cl)cc1Cl (stereo not drawn),-1.3,-0.62,0.5,0,99*,46
O=C1Nc2ccc(S(=O)(=O)N3CCOCC3)c3cccc1c23,0.25,0.52,1.2,0.4,59*,-18
O=c1cc(-c2ccccc2)[nH]c2nc3ccccc3n12,0.32,-2.2,0.2,0.4,61*,76*
CCOC(=O)c1ccccc1NCN1C(=O)CSC1=O,0.33,-0.29,1.2,1.1,-7,-19
CC(=O)N1CCC2(CC1)C(C#N)=C(N)OC1=C2C(=O)CC(C)(C)C1,-1.7,-0.2,1.2,1.1,-8,-19
CCOC(=O)c1ccc(NC(=O)CSc2nnc(CNC(=O)c3c(F)cccc3Cl)o2)cc1,-0.0062,2,0.4,0.8,24,58*
CC(C)NS(=O)(=O)c1ccc(OCC(N)=O)c(Cl)c1,-0.66,-0.08,0.8,0.5,49,24
COCCNC(=O)Cn1cnc2c1c(=O)n(C)c(=O)n2C,-5.3*,-0.57,0.9,1.1,-14,9
COc1ccc(-c2csc(-n3ncc(-c4cccs4)c3N)n2)cc1,1.2,0.21,0.9,0.9,6,5
CC1(c2nnc(-c3ccncc3)o2)CC(c2ccc(F)cc2)=NO1 (stereo not drawn),0.76,.,.,.,.,.
O=C1c2ccccc2C(Nc2ccc(Cl)cn2)N1Cc1ccccc1 (stereo not drawn),-5.1,.,0.3,0.2,81*,70*
COc1ccccc1N(CC(=O)Nc1ccc(S(=O)(=O)N2CCCCC2)cc1)S(C)(=O)=O,-2.8,-0.33,.,.,.,.
Cc1cc(C(F)F)n2nc(C(=O)Nc3cccnc3Cl)nc2n1,-0.089,0.51,1,1.1,-7,1
CCCCNC(=O)CSc1nnc(Cc2ccccc2)n1CC,0.19,0.55,.,.,.,.
Cc1ccccc1CN1CCN(CC(=O)NCc2ccc3c(c2)OCO3)C1=O,0.13,0.27,0.2,0.8,15,76*
SMILES,Cav3 T inh,PTK2B oligo ant,CYP2C9 act,CYP2C19 activ,CYP2C19 inhib,CYP2C9 inhib
CCn1c(Cc2ccccc2)nnc1SCC(=O)Nc1nc(C)c(C)s1,-0.11,-0.3,1.1,0.8,24,-13
COC(=O)CSc1cc(C(=O)c2nccn2C)c2ccccc2n1,-0.023,-0.77,0.5,0.2,82*,52*
CCOC(=O)CCc1c(C)nc2ncnn2c1C,0.083,-0.43,1.1,1.1,-7,-9
Cc1ccc(Cl)cc1NC(=O)CC1NCCNC1=O (stereo not drawn),0.96,0.72,.,.,.,.
COc1ccccc1NC(=O)CSc1ncnc2c1oc1ccccc12,-0.68,0.08,0.8,1.1,-7,22
Cc1cc(C(C)(C)C)oc1C(=O)N(CC(=O)NC1CCCC1)c1ccc(F)cc1,-3.9,-1,0.8,0.9,10,20
Cc1ccc2cc(CN(Cc3ccc4c(c3)OCO4)Cc3nnnn3Cc3ccco3)c(=O)[nH]c2c1C,-0.81,0.39,0.2,0.1,86*,80*
CCCCOC(=O)c1cc(-c2ccc(/C=N/n3cnnc3)o2)ccc1Cl,.,-0.07,.,.,.,.
COC(=O)C1=C(C(=O)OC)[C@@H]2N(C)c3ccccc3[C@@]23C[C@@H](C(=O)OC)N(C(=O)c2ccc(Br)cc2)C3=N1,-3.4,.,.,.,.,.
CCOc1ccc(CCNc2ccc3nnc(-c4ccccc4)n3n2)cc1OCC,0.84,.,.,.,.,.
CC1CCN(C(=O)c2cc(F)c(F)cc2Cl)CC1,0.84,-0.44,.,.,.,.
Cc1cc(Nc2ccccc2)n(-c2nc3ccccc3[nH]2)n1,0.9,-0.86,0.3,0.8,23,69*
O=C1N=C(N2CCN(c3cccc4ccccc34)CC2)S/C1=C/c1cccs1,-1.9,0.41,1.1,0.5,54*,-6
Cc1c(Cl)cccc1Nc1nc(N)nc(CN2CCc3ccccc3C2)n1,-4*,-0.34,0.5,0.7,33,46
Cc1ccc2nc(NC(=O)Cn3cc4c(n3)CCCCC4)sc2c1,-0.0025,.,0.3,0.7,29,66*
COc1ccc(NC(=O)CCc2nc(-c3ccccc3F)no2)cc1,-0.11,1,0.3,0.2,78*,69*
CCOc1ccc(OCC)c(S(=O)(=O)N2CCC(C)CC2)c1,-1.7,-1.5,0.7,0.4,60*,34
Cc1ccc(C(=O)CN2/C(=C(\O)c3ccccc3)C(=O)c3ccccc3S2(=O)=O)c(C)c1,-5.9*,-1.5,0.3,0.8,20,69*
COC(C)(C)[C@]12CC(O)(c3ccccc3)ON1[C@H]1CCCCC1N2O (stereo partly drawn),-0.77,-0.5,1.2,0.7,30,-19
N#Cc1c(NC(=O)CCn2cnc3ccccc3c2=O)oc(-c2ccccc2)c1-c1ccccc1,-9.4*,-2.5,0,0.2,81*,96*
CC1=C(C(=O)OC2CCCCCCC2)C(c2ccc(O)cc2)NC(=O)N1 (stereo not drawn),-1.4,0.93,0.1,0.2,82*,92*
Cc1ccc(C)c(NC(=O)CCc2ccc(S(=O)(=O)NC3CCCCC3)cc2)c1,-2.6,0.66,0.2,0.2,84*,76*
COC(=O)CC1C(=O)NCCN1C(=O)NC1CCCCC1 (stereo not drawn),0.4,0.51,1.1,1.1,-12,-14
CCOc1cccc(NC(=O)c2ccc(S(=O)(=O)N3CCCC3)cc2)c1,-2.1,.,.,.,.,.
CCOC(=O)N1CCC(c2cc(=O)n3[nH]cc(C(=O)OC)c3n2)CC1,.,.,0.4,1.1,-10,62*
Cc1ccccc1-c1noc(-c2ccccc2C(=O)N2CCCC2)n1,-0.99,-0.75,0.2,0.4,63*,84*
CCOC(=O)c1c(C)[nH]c(C(=O)COC(=O)CCC(=O)c2ccc3c(c2)OCCO3)c1C,0.41,2,0.6,0.9,6,43

# Source: PubChem BioAssay (several laboratories)
